In PubChem BioAssay (EPA / NIEHS) one finds outcome and AC50 data, which are given here for 13 molecules.

Several values for one entry are separate records, joined by “and”; a condition that tells them apart may be missing. Equal entries are not always repeated. Records with an inconclusive call do not appear. Activity calls are given as the source filed them. Rule for the calls, unless noted: active = hit-call score of the fitted dose curve at least 0.9, where 1 is the maximum; inconclusive = response in the unintended direction; inactive = score below 0.9.

The test system of experiment [1] is SRY-box transcription factor 17 (SOX17) Protein Expression, Deisenroth Lab, SOX17 (gene 64321). Description: CCTE_Deisenroth_DEVTOX-GLR_legacy_Sox17: (Legacy) CCTE's DevTox GLR-Endo Assay Evaluation of SRY-box transcription factor 17 (SOX17) Protein Expression, Deisenroth Lab (AID 2284341; active = hit-call score of the fitted dose curve at least 0.9, where 1 is the maximum; inactive = score below 0.9). As to conditions: actives raise or lower the signal. Put shortly: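 Using the RUES2-GLR line, compounds are tested as 10-point series during 48-h defined-media differentiation. Sox17 reporter fluorescence per cell determines positivity; endpoint is percentage positive, analysed bidirectionally versus DMSO baseline.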

A further experiment deals with SERPINA7 (gene 6906). Description: CCTE_GLTED_hTBG: CCTE's human Thyroxine-binding Globulin (TBG) Inhibition Assay, Great Lakes Toxicology and Ecology Division (GLTED) Lab (AID 2284343).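 Note: active chemicals lower fluorescence versus DMSO baseline by displacing probe.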 In outline:
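Measures how far test chemicals displace ANSA bound to purified human TBG. The read-out is fluorescence at 380 nm excitation and 475 nm emission, taken after 2 h of incubation.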

For experiment [2], the system named is SRY-box transcription factor 2 (SOX2) Protein Expression, Deisenroth Lab, SOX2 (gene 6657). Description: CCTE_Deisenroth_DEVTOX-GLR_legacy_Sox2: (Legacy) CCTE's DevTox GLR-Endo Assay Evaluation of SRY-box transcription factor 2 (SOX2) Protein Expression, Deisenroth Lab (AID 2284346; active = hit-call score of the fitted dose curve at least 0.9, where 1 is the maximum; inactive = score below 0.9). As for the experimental part: CCTE_Deisenroth_DEVTOX-GLR_legacy assay is a cell-based, multiplex-readout assay that uses RUES2-GLR, a human pluripotent cell line, with measurements taken at 48 hours after chemical dosing in a 384-well microplateCCTE_Deisenroth_DEVTOX-GLR_legacy_Sox2 is one of 4 assay components calculated from the CCTE_Deisenroth_DEVTOX-GLR_legacy assay that measures an increase in the percentage of cells in an ectodermal or pluripotent state. It is designed to make measurements of inducible reporter a form of fluorescent protein induction as detected with optical fluorescence microscopy. Percentage Sox2+ cells are determined by calculating the number of Sox2+ cells divided by cell count. A cell is Sox2+ if the cell Sox2 mean intensity is 5x BMAD above the directed endoderm control median cell Sox2 mean. The assay endpoint was analyzed with bidirectional fitting with the 0.2% DMSO control median percent Sox2 in the CCTE_Deisenroth_DEVTOX-GLR_Endo assay subtracted.Data from the assay component CCTE_Deisenroth_DEVTOX-GLR_legacy_Sox2 was analyzed into 1 assay endpoint. This assay endpoint, CCTE_Deisenroth_DEVTOX-GLR_legacy_Sox2, was analyzed in the positive analysis fitting direction relative to DMSO as the negative control and baseline activity. Using a type of inducible reporter, gain-of-signal activity can be used to understand changes in gene expression. Furthermore, this assay endpoint can be referred to as a secondary readout, because this assay has produced multiple assay endpoints where this one serves as a measure of pluripotency or ectoderm differentiation. To generalize the intended target to other relatable targets, this assay endpoint is annotated to the transcription factor intended target family, where the subfamily is SRY-related HMG-box.
All assay protocols are aligned to the DevTox GLR-Endo assay workflow. Cells are seeded into 384-well microplates for 24 hours prior to initiating differentiation in defined media for a total duration of 48 hours. A total of two chemical exposures are administered in 24-hour intervals during the 48-hour differentiation period. At the assay termination point, cells are fixed and stained with a fluorescent dye demarcating the nucleus. High-content imaging is used to acquire brightfield and fluorescent channel images across 5 fields per well. Cell identification and mean biomarker fluorescence intensities are calculated with image analysis software to determine the total cell counts for viability assessment and the biomarker expression frequency for each lineage-dependent assay. A typical experimental design tests a 10-point concentration series (1 nM - 200 uM) for 28 compounds in single technical replicate. Assay plate controls include non-differentiated pluripotent cells (baseline control), lineage-specific differentiated cells (differentiation control), and DMSO solvent exposed differentiated cells (solvent control). Experiments typically comprise a minimum of four experimental replicates (n=4).

A short description of experiment [3]: IUF_NPC1_cytotoxicity_72hr: Cytotoxicity Assessment at 72 hours in the Leibniz Research Institute for Environmental Medicine (IUF) Neural Progenitor Cell Proliferation Assay (NPC1) (AID 2284332).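 Note: rising LDH signal means more cytotoxicity.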 Put shortly: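 hNPC spheres (fetal brain, gestational week 16-19) grown under proliferative EGF/FGF conditions, pH 7.2-7.6, were treated continuously for 72 h. Cytotoxicity came from LDH-coupled resazurin fluorescence in each well's supernatant.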

Experiment [4] can be described thus: VALA_TUBIPS_Antagonist_CellCount: Viability Assessment in the VALA Sciences human iPS-derived Endothelial Tubule Formation (TUBIPS) Antagonism Assay (AID 2284335). As for the experimental part:
(§1) VALA_TUBIPS_Agonist is a cell-based, multiplexed assay that uses human iPS-derived endothelial cells (iPSC). Measurements were taken 72 hours after chemical dosing in a 96-well plate.VALA_TUBIPS_Antagonist_CellCount is the one of two assay components measured from the VALA_TUBIPS_Antagonist assay. It is designed to make measurements of viability, a form of viability reporter, as detected with fluorescence intensity signals by HCS Fluorescent Imaging technology. Data from the assay component VALA_TUBIPS_Antagonist_CellCount was analyzed at the endpoint, VALA_TUBIPS_Antagonist_CellCount, in the positive analysis fitting direction relative to DMSO as the negative control and baseline of activity. Using a type of viability reporter, loss-of-signal activity can be used to understand viability. To generalize the intended target to other relatable targets, this assay endpoint is annotated to the cell cycle intended target family, where the subfamily is cell count.
(§2) This HUVEC-HDF assay was designed to detect chemical suppression of tubulogenesis, i.e. antagonism. To measure tubulogenesis antagonism, HUVEC cells were co-cultured with HDF cells at a 1:3 ratio for 3-days in 10 ng/ml VEGF (i.e., favorable conditions with growth factors), then changed to assay medium containing 10 ng/ml VEGF and ToxCast compounds for an additional 3-day period. […]

Experiment [5] in a line: VALA_TUBHUV_Agonist_TubuleLength: VALA Sciences human Umbilical Vein Endothelial Tubule Formation (TUBHUV) Agonism Assay (AID 2284337). In outline:
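HUVEC co-cultured with fibroblasts (1:3) 3 days in 10 ng/ml VEGF, then 3 days with compound plus VEGF; 0.1 % DMSO neutral control. Fixed, nuclear and CD31 stained; tubule length by fluorescence imaging.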

Experiment [6] in a line: VALA_TUBIPS_Agonist_CellCount: Viability Assessment in the VALA Sciences human iPS-derived Endothelial Tubule Formation (TUBIPS) Agonism Assay (AID 2284338). As for the experimental part: as §1, with “plate.VALA_TUBIPS_Agonist_CellCount” for “plate.VALA_TUBIPS_Antagonist_CellCount”, “VALA_TUBIPS_Agonist” for “VALA_TUBIPS_Antagonist”, “VALA_TUBIPS_Agonist_CellCount” for “VALA_TUBIPS_Antagonist_CellCount”, “VALA_TUBIPS_Agonist_CellCount,” for “VALA_TUBIPS_Antagonist_CellCount,”
as §2

A short description of experiment [7]: CCTE_Mundy_HCI_iCellGluta_NOG_NeuronCount: CCTE's Neurite Outgrowth Assay in iCellGluta cells for Neuron Count, Mundy Lab (AID 2284340).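 Note: cells fixed about 48 h after compound addition.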 Put shortly:
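Neuron count read by automated high-content imaging of Hoechst 33342 and betaIII-tubulin/Alexa Fluor-488 labelling in human iPSC glutamatergic neurons. Activity fitted relative to DMSO.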

Experiment [8] can be described thus: CCTE_Mundy_HCI_iCellGluta_NOG_NeuriteCount: CCTE's Neurite Outgrowth Assay in iCellGluta cells for Neurite Count, Mundy Lab (AID 2284342).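 Note: chemical exposure about 48 hours starting 2 hours after plating.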 As for the experimental part: CCTE_Mundy_HCI_iCellGluta_NOG is a multiplexed, cell-based-readout assay that uses iCell GlutaNeurons from FUJIFILM Cellular Dynamics, Inc. (FCDI), human glutamatergic enriched neurons derived from induced pluripotent stem (iPS) cells, with measurements taken at 50.33 hours after chemical dosing in a microplate: 96-well plate.CCTE_Mundy_HCI_iCellGluta_NOG_NeuriteCount is one of four components of the CCTE_Mundy_HCI_iCellGluta_NOG assay. It measures neurite outgrowth related to number of neurites using High Content Imaging of fluorescently labelled markers.Data from the assay component CCTE_Mundy_HCI_iCellGluta_NOG_NeuriteCount was analyzed at the endpoint CCTE_Mundy_HCI_iCellGluta_NOG_NeuriteCount in the positive analysis fitting direction relative to DMSO as the negative control and baseline of activity. Using a type of morphology reporter, loss-of-signal activity can be used to understand developmental effects.
Exposure starts 2 hours post-plating by adding 10 ul of the working solution to 90 ul of media in the wells for a 1/10 dilution. […] A Cellomics ArrayScan VTi HCS Reader is used for automated image acquisition and analysis of neurite outgrowth.

The nature of experiment [9]: VALA_MIGHUV1_ScratchOnly_WoundArea: VALA Sciences human Umbilical Vein Endothelial Cell Migration (MIGHUV) Assay, Area of Scratch Wound Inhibited Recovery (AID 2284336). Put shortly:
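HUVEC monolayers (9000 cells/well) were scratched after 24 h, dosed within 30 min (six concentrations, triplicate, 0.1% DMSO), allowed 24 h recovery, then fixed. Hoechst-stained nuclei in the wound imaged; cytochalasin D as reference.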

`O=C(O)c1cc(N=Nc2ccc(S(=O)(=O)Nc3ccccn3)cc2)ccc1O`: the result in [1] and in [2] was inactive. In the experiment on SERPINA7 (gene 6906), the concentration at half-maximal activity (AC50) was 15.9 µM (active).

Regarding `Cn1c(=O)c2c(ncn2C)n(C)c1=O`, the molecule was classed as inactive in [1] and in experiment [2].

In the case of `Oc1ccc2c(c1)-c1ccccc1C2`, in the experiment with SERPINA7 (gene 6906), the AC50 was 19.4 µM (active).

Turning to `Nc1nc2ncc(CNc3ccc(C(=O)N[C@@H](CCC(=O)O)C(=O)O)cc3)nc2c(=O)[nH]1`, the molecule was called inactive in [1] and in experiment [2].

As to `CC[C@H](C)C(=O)O[C@H]1C[C@@H](C)C=C2C=C[C@H](C)[C@H](CC[C@@H]3C[C@@H](O)CC(=O)O3)[C@H]21`, the AC50 in [1] is 7.97 µM (active); in experiment [2], 41.7 µM (active).

Turning to `O=P(OC(CCl)CCl)(OC(CCl)CCl)OC(CCl)CCl`, the outcome in experiment [3], in experiment [4], in [5], in experiment [6], in experiment [7] and in experiment [8] was inactive. In addition, the AC50 in the experiment with SERPINA7 (gene 6906) is 3.27 µM (active).

For the molecule `CC(C)c1cccc(C(C)C)c1N1C(=O)c2ccc(O)cc2C1=O`, the AC50 in experiment [9] is 5.98 µM (active) and 22.1 µM (active); in [5], 85 µM (active) and 7.58 µM (active); in experiment [6], 80.2 µM (active).

In the case of `NC(=O)NO`, the molecule was classed as inactive in experiment [1] and in [2].

As to `O=C1CCC(N2C(=O)c3ccccc3C2=O)C(=O)N1` (stereo not given), in experiment [1], the AC50 was 1.44 µM (active). Moreover, the result in experiment [2] was inactive.

As for `C[C@](N)(Cc1ccc(O)c(O)c1)C(=O)O`, the outcome in [1] and in experiment [2] was inactive.

On to `O=C(O)c1cccc(Oc2ccccc2)c1`, for which, in the experiment with SERPINA7 (gene 6906), the AC50 was 19.2 µM (active).

Regarding `CC[C@H]1OC(=O)[C@H](C)[C@@H](O[C@H]2C[C@@](C)(OC)[C@@H](O)[C@H](C)O2)[C@H](C)[C@@H](O[C@@H]2O[C@H](C)C[C@H](N(C)C)[C@H]2O)[C@](C)(O)C[C@@H](C)C(=O)[C@H](C)[C@@H](O)[C@]1(C)O`, the outcome in experiment [7] and in [8] was inactive.

As to `Nc1ccc(Nc2ccccc2)cc1`, in the experiment with SERPINA7 (gene 6906), the AC50 was 50 µM (active).

As usually defined, the AC50 is the concentration giving half of the maximal activity seen.
